Measured values from a collection of fitness landscapes (doi:10.1016/j.celrep.2020.107928).
In all, about 81,000 sequences were measured (“one-hybrid fitness for binding parS DNA”: median about -0.17, highest 2% from about 0.51 on). The sample holds the highest values, similar sequences and a random draw of the others, so the mix is not that of the screen.

B1: Caulobacter ParB omega fusion; a variant is named by its letters at X, in order, B8GW30 (parent)
chain: MESVVVGEPGMSEGRRGLGRGLSALLGEVDAAPAQAPGEQLGGSREAPIEILQRNPDQPRRTFREEDLEDLSNSIREKGVLQPILVRPSPDTAGEYQIVAGERAWRAAQRAGLKTVPIMVRELDDLAVLEIGIIENVQRADLNVLEEALSYKVLMEKFERTQENIAQTIGKSXSHVANXMRLLXLPDEVQSYLVSGELTAXHARAIAAAADPVALAKQIIEGGLSVRETEALARKAPNLSAGKSKGGRPPRVKDTDTQALESDLSSVLGLDVSIDHRGSTGTLTITYATLEQLDDLCNRLTRGI

Variants of: B1
Test: one-hybrid fitness for binding parS DNA (scaled: cognate 1, non-cognate 0); higher = stronger binding
Conditions: with parS DNA site
How it was run: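 Values were rescaled so that cognate is 1 and non-cognate is 0. Each is a fitness, the log change in a variant's read ratio to wild type from Illumina reads of plasmids before and after selection, with three replicate libraries pooled and variants under 10 reads dropped. Selection of the Caulobacter ParB libraries, four specificity codons randomised, used E. coli USO with a HIS3 reporter, site 19 bp from the promoter, on M9-minus-histidine with 0.1 mM IPTG and 5 mM 3-AT for 48 hours at 37°C.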

| Variant | one-hybrid fitness for binding parS DNA |
| --- | --- |
| AHPR | ≤ 0.2 |
| NQNV | ≤ 0.2 |
| QPDY | ≤ 0.2 |
| SCMC | ≤ 0.2 |
| LKGL | ≤ 0.2 |
| CAST | ≤ 0.2 |
| INPC | ≤ 0.2 |
| ETLI | ≤ 0.2 |
| FWGR | ≤ 0.2 |
| RHND | ≤ 0.2 |
| RHNS | 0.864 |
| RHDP | ≤ 0.2 |
| RHDH | ≤ 0.2 |
| RHDS | 0.967 |
| RHNH | ≤ 0.2 |
| SDHS | ≤ 0.2 |
| QQDM | ≤ 0.2 |
| MDNG | ≤ 0.2 |
| EESV | ≤ 0.2 |
| LGER | ≤ 0.2 |
| RQGL | ≤ 0.2 |
| RRTG | 0.699 |
| RITD | ≤ 0.2 |
| RITP | ≤ 0.2 |
| RETG | 0.249 |

| Variant | one-hybrid fitness for binding parS DNA |
| --- | --- |
| RRTM | 0.351 |
| RITG | 0.997 |
| RLTD | ≤ 0.2 |
| RLTQ | ≤ 0.2 |
| RLTG | 1.03 |
| RRTK | ≤ 0.2 |
| RCTG | 1.02 |
| RPTG | ≤ 0.2 |
| QTKN | ≤ 0.2 |
| DQEG | ≤ 0.2 |
| NHEC | ≤ 0.2 |
| QCPT | ≤ 0.2 |
| IMKR | ≤ 0.2 |
| GAMN | ≤ 0.2 |
| LESA | ≤ 0.2 |
| LGIT | ≤ 0.2 |
| SQRC | ≤ 0.2 |
| GQLN | ≤ 0.2 |
| NPSA | ≤ 0.2 |
| GPFR | ≤ 0.2 |
| RKTR | ≤ 0.2 |
| RKTK | ≤ 0.2 |
| RFTG | 0.977 |
| RHTD | ≤ 0.2 |
| NFTG | ≤ 0.2 |

| Variant | one-hybrid fitness for binding parS DNA |
| --- | --- |
| DFTG | ≤ 0.2 |
| RMTK | ≤ 0.2 |
| RKTG | 0.905 |
| RHTK | ≤ 0.2 |
| RHTG | 0.967 |
| RMTH | 0.218 |
| RMTG | 1.02 |
| ARLR | ≤ 0.2 |
| MAAN | ≤ 0.2 |
| VTYC | ≤ 0.2 |
| VAAS | ≤ 0.2 |
| WVLT | ≤ 0.2 |
| IAPF | ≤ 0.2 |
| QMYC | ≤ 0.2 |
| YLQA | ≤ 0.2 |
| IPAC | ≤ 0.2 |
| RTTY | 0.477 |
| RSTP | ≤ 0.2 |
| RSTN | 0.461 |
| RTTG | 1 |
| RTTR | ≤ 0.2 |
| RSTG | 1 |
| VSEV | ≤ 0.2 |
| PLGR | ≤ 0.2 |
| SLYF | ≤ 0.2 |

| Variant | one-hybrid fitness for binding parS DNA |
| --- | --- |
| HVAN | ≤ 0.2 |
| SESV | ≤ 0.2 |
| KMES | ≤ 0.2 |
| AYKT | ≤ 0.2 |
| HFLP | ≤ 0.2 |
| IRCS | ≤ 0.2 |
| RNVN | ≤ 0.2 |
| RNVH | 0.202 |
| RNKR | ≤ 0.2 |
| RNVT | 0.514 |
| RNKT | 0.819 |
| RNKF | 0.242 |
| NALR | ≤ 0.2 |
| TTTT | ≤ 0.2 |
| IISE | ≤ 0.2 |
| HKNW | ≤ 0.2 |
| PIET | ≤ 0.2 |
| ILAD | ≤ 0.2 |
| RHFD | ≤ 0.2 |
| RHFH | ≤ 0.2 |
| RHAN | 0.371 |
| RHAP | ≤ 0.2 |
| RHFS | 0.965 |
| RHAS | 0.933 |
| LHQT | ≤ 0.2 |

| Variant | one-hybrid fitness for binding parS DNA |
| --- | --- |
| RQFY | 0.398 |
| RQFC | 0.816 |
| RQAF | 0.25 |
| RQFM | 0.279 |
| RQAC | 0.947 |
| RQAQ | ≤ 0.2 |
| LNHR | ≤ 0.2 |
| ERQR | ≤ 0.2 |
| SWSW | ≤ 0.2 |
| TRLI | ≤ 0.2 |
| CQYS | ≤ 0.2 |
| LSGY | ≤ 0.2 |
| HRTK | ≤ 0.2 |
| RIMC | 0.986 |
| RIMN | 0.39 |
| RLMP | 0.229 |
| RRMC | 0.625 |
| RCMC | 0.976 |
| RRMD | ≤ 0.2 |
| RDMC | ≤ 0.2 |
| RRMH | ≤ 0.2 |
| RLMC | 0.992 |
| RLMH | 0.291 |
| RIMD | 0.234 |
| RPMC | ≤ 0.2 |

| Variant | one-hybrid fitness for binding parS DNA |
| --- | --- |
| IMTG | ≤ 0.2 |
| GAKE | ≤ 0.2 |
| CNSF | ≤ 0.2 |
| GRPA | ≤ 0.2 |
| CRST | ≤ 0.2 |
| IKCT | ≤ 0.2 |
| RMMP | ≤ 0.2 |
| RMMN | 0.435 |
| RKMH | ≤ 0.2 |
| RAMR | ≤ 0.2 |
| RAMC | 0.956 |
| RFMN | 0.242 |
| RFMD | ≤ 0.2 |
| RKMP | ≤ 0.2 |
| RMMC | 0.992 |
| RAMQ | ≤ 0.2 |
| RFMC | 0.824 |
| RKMC | 0.897 |
| TLMF | ≤ 0.2 |
| GTMC | ≤ 0.2 |
| LVSA | ≤ 0.2 |
| ITSK | ≤ 0.2 |
| DYWG | ≤ 0.2 |
| THDS | ≤ 0.2 |
| RKMK | ≤ 0.2 |

| Variant | one-hybrid fitness for binding parS DNA |
| --- | --- |
| YPLS | ≤ 0.2 |
| RTMN | 0.433 |
| RHMC | 0.908 |
| RHMP | ≤ 0.2 |
| RTMP | ≤ 0.2 |
| RHMN | 0.389 |
| RSMC | 0.928 |
| RSMP | ≤ 0.2 |
| RSMD | ≤ 0.2 |
| RTMC | 0.982 |
| AGSI | ≤ 0.2 |
| PTDS | ≤ 0.2 |
| FNHS | ≤ 0.2 |
| TAPE | ≤ 0.2 |
| GYWS | ≤ 0.2 |
| EPIG | ≤ 0.2 |
| PHQC | ≤ 0.2 |
| MHER | ≤ 0.2 |
| KLAC | ≤ 0.2 |
| REYS | 0.287 |
| RERS | 0.529 |
| REKG | 0.533 |
| REYG | ≤ 0.2 |
| REKN | ≤ 0.2 |
| REVS | ≤ 0.2 |

| Variant | one-hybrid fitness for binding parS DNA |
| --- | --- |
| REKS | 0.66 |
| RERH | ≤ 0.2 |
| REVG | ≤ 0.2 |
| QTIM | ≤ 0.2 |
| KYAR | ≤ 0.2 |
| EYFS | ≤ 0.2 |
| PLFV | ≤ 0.2 |
| VHQV | ≤ 0.2 |
| TPHK | ≤ 0.2 |
| RYNY | 0.466 |
| RYCN | 0.382 |
| RYYN | 0.383 |
| RYYH | ≤ 0.2 |
| RYHQ | ≤ 0.2 |
| RYNK | ≤ 0.2 |
| RYCG | 0.974 |
| RYHK | ≤ 0.2 |
| RYNG | 0.975 |
| RYCD | ≤ 0.2 |
| RYHG | 1 |
| RYYG | 0.997 |
